Source: PubChem BioAssay AID1117319 (Southern Research Institute, 2015)
The whole screen tested about 260,000 compounds, of which about 1,500 (0.58%) were called active. About 5% were inconclusive and are not listed.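 The calls were made as follows: active = inhibition above a set limit at one or more doses, reproduced on every date tested; inconclusive = results disagree between test dates, or hit never tested in dose response; inactive = the rest.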 A selection follows. Measured potencies and affinities stand elsewhere.

Each compound was assayed against Virion infectivity factor (Human immunodeficiency virus type 1 group M subtype B (isolate BH10)) + Virion infectivity factor (Human immunodeficiency virus type 1 group M subtype B (isolate BRU/LAI)) + Virion infectivity factor (Human immunodeficiency virus type 1 group M subtype B (isolate PCV12)) + Virion infectivity factor (Human immunodeficiency virus type 1 group M subtype B (isolate HXB2)) + DNA dC->dU-editing enzyme APOBEC-3G (Homo sapiens) (UniProt P69720+P69721+P69722+P69723+Q9HC16) (assay: inhibitors of Vif binding to APOBEC3G peptide, primary screen, biochemical, TR-FRET, GST-Vif 1-94, biotin-A3G peptide, dose response retest (AID 1117319;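 also: Vif residues 1-94 fused to GST binding biotinylated APOBEC3G peptide 110-148; 0% = full assay without inhibitor and 100% = GST in place of GST-Vif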)). Conditions: active compounds read high.

inhibition, inactive:
CCOc1ccc(C(=O)NCC(C)C)cc1 1.08%, Cc1ccc(C)c(NC(=O)N2CCc3ccccc3C2)c1 -0.5%, Cc1cc(C)n(CC2CC(=O)N(c3ccc(Cl)cc3)C2=O)n1 (configuration not stated) -0.66%, CC(=O)N1CCN(C(=O)c2ccc(Oc3ccccc3)cc2)CC1 -9.55%, Cc1ccc(N2C(=O)CN(Cc3sccc3C)C2=S)cc1C 8.31%, CC1C/C=C/C=C/C=C/C=C/C(O[C@@H]2O[C@H](C)[C@@H](O)[C@H](N)[C@@H]2O)CC2OC(O)(CC(O)CC3OC3/C=C/C(=O)O1)CC(O)C2C(=O)O (some centres not stated) -4.31%, COc1ccc(C(=O)O/N=C(\N)c2ccccc2)c(OC)c1 2.57%, O=C1NC2(CCCCC2)C(=O)N1Cc1cc(=O)n2ccsc2n1 -0.24%, CC(C(=O)NCc1ccc2c(c1)OCO2)c1ccc([N+](=O)[O-])cc1 (configuration not stated) 6.03%, CNc1ncnc(Sc2nc(N)nc3nc[nH]c23)c1[N+](=O)[O-] 16.1%, Nc1nc(SCc2ccccc2)c2[nH]cnc2n1 -9.37%, CC1(C)C2C(Cl)(Cl)C2(C)c2ccccc2N1C=O (configuration not stated) -2.3%, COc1ccc(-c2nc3ccccc3n2OC(C)C(=O)O)cc1 (configuration not stated) -3.4%, COc1ccc(-c2nc3ccccc3n2OCC(=O)O)cc1 15.9%, Cn1[nH]c(C(F)(F)F)c(C=NCc2ccc(Cl)cc2)c1=O -4.02%, COc1cccc(-c2cc3c(=O)n(-c4ccccc4)c(=S)[nH]c3s2)c1 -16.9%, Cc1c(C)n2c3c(cccc13)CC2 3.05%, O=C(c1ccccc1)c1ccc2nc(-c3ccco3)c(-c3ccco3)nc2c1 3.26%, O=C(Nc1cccc(-c2nnc(-c3ccco3)o2)c1)c1ccccc1 -5.38%, O=C(Nc1cccc(C(F)(F)F)c1)c1ccco1 -3.65%, O=C(Nc1ccccc1)c1cccc(C(F)(F)F)c1 0.71%, CC(=O)c1ccc(NC(=O)c2cccc(NC(=O)c3ccccc3)c2)cc1 -13.5%, O=C(Nc1ccc(N2CCOCC2)cc1)c1ccc2nc(-c3ccco3)c(-c3ccco3)nc2c1 10.5%, COc1ccc2cc(C3=CC(=O)CC(C)(C)C3=O)ccc2c1 4.18%, Cc1cc(C)nc(-n2ncc3c2CCCC3=O)n1 -7.41%, COc1ccc([C@@H]2C[C@H]3[C@@H](CN2S(=O)(=O)c2ccccc2)C(=O)C[C@@H](c2ccccc2F)N3S(=O)(=O)c2ccc(C)cc2)cc1 -4.64%, CC1CCOC2(O1)C(=O)N(CN1CCN(c3cccc(Cl)c3)CC1)c1ccccc12 (configuration not stated) 16.9%, Cc1ccc(Nc2nc(=O)[nH]nc2C)cc1 23.2%, COCCNC(C(=O)Nc1ccc([N+](=O)[O-])cc1Br)c1ccccc1 (configuration not stated) -2.09%, Cc1noc(NS(=O)(=O)c2ccc(NC(=O)CCCOc3ccc(Cl)cc3Cl)cc2)c1C 2.83%, C=CCSc1nnc(NC(=O)CSc2ccccn2)s1 -2.29%, Cc1nnc(NC(=O)CSc2nnc(NC(=O)C(C)(C)C)s2)s1 22.2%, C#CCOCCOCCOCCNc1nc(N2CCN(C(=O)[C@H](Cc3ccc(O)cc3)n3cc([C@@H](N)C(C)CC)nn3)CC2)nc(N2CCN(C(=O)[C@H](CCCCN)n3cc([C@@H](N)CO)nn3)CC2)n1 (some centres not stated) -12.6%, O=C(COc1c(F)c(F)cc(F)c1F)NNC(=O)CC1CCS(=O)(=O)C1 (configuration not stated) -4.18%, CC1CN(S(=O)(=O)c2cccc(C(=O)OCC(=O)NCc3ccccc3)c2)CC(C)O1 (configuration not stated) -6.28%, Cc1ccc(N2C(=O)c3ccccc3C2C(=O)c2cc(C)ccc2O)cc1 (configuration not stated) 30.2%, COc1ccc(N2C(=O)c3ccccc3NC2c2ccccc2O)cc1 (configuration not stated) -3.39%, CC(=O)SC1CC(=O)N(c2ccc(C(C)(C)C)cc2)C1=O (configuration not stated) -11.1%, O=C(NCCc1ccccc1)c1ccc2nccnc2c1 28.7%, CCc1nc2ccc(C(=O)NCCc3ccc(OC)c(OC)c3)cc2nc1CC 0.19%, COc1ccc(CCNC(=O)c2cc(-c3ccco3)on2)cc1OC -1.47%, O=C(NCCc1ccccc1)c1coc(=O)c(Br)c1 -22.2%, COc1ccc(C(=O)NCc2ccccn2)cc1 19.1%, O=C(NCc1ccccn1)c1ccc(NC(=O)c2ccco2)cc1 1.9%, O=C(NCc1ccccn1)c1ccc(=O)oc1 11.6%, O=C(NCCc1ccccc1)c1cc(-c2ccco2)on1 25.6%, CCN(Cc1ccc(NC(C)=O)cc1)CC1CCCN(CCc2cccc(OC)c2)C1 (configuration not stated) 3.62%, O=C(Cn1nnc(-c2ccccc2Cl)n1)Nc1cccc(S(=O)(=O)N2CCCC2)c1 -4.6%, COC(=O)c1ccccc1NC(=O)Nc1ccc(Cl)cn1 -0.47%, O=C(NCc1ccccc1)c1ccc2nccnc2c1 -2.53%, CCc1nc2ccc(C(=O)NCc3ccccc3)cc2nc1CC 13.9%, CC(C(=O)N1CCN(c2ccc(Cl)cc2)CC1)c1ncc(C(F)(F)F)cc1Cl (configuration not stated) -3.01%, Cc1ccc(S(=O)(=O)NCc2nnc(SCC(=O)Nc3cccc(C)c3C)n2C)cc1 -1.43%, NS(=O)(=O)c1ccc(NC(=O)NC2CCCCC2)cc1 1.56%, CSc1oc(-c2ccco2)nc1S(=O)(=O)c1ccc(F)cc1 9.31%, CSc1oc(-c2ccco2)nc1S(=O)(=O)c1ccc(Br)cc1 6.37%, Cc1ccc2nc3sc(C(=O)Nc4ccc(N5CCOCC5)cc4)c(N)c3cc2c1 12.2%, NC(=O)c1ccc(OCC(F)(F)F)nc1 -12.4%, O=C(NC(=S)N1CCN(c2ccc([N+](=O)[O-])cc2)CC1)c1ccccc1Cl 0.79%, C[C@@H]1CCCCO[C@H](CN(C)C(=O)Nc2cccc3ccccc23)[C@@H](C)CN([C@H](C)CO)C(=O)c2cc(N(C)C)ccc2O1 4.84%, Cc1c(/C=N/Nc2ccc(F)cc2)c(O)n(C)c(=O)c1C#N 12.3%, CC(=O)N=Cc1c(C)c(C#N)c(=O)n(C)c1O 6.56%, O=C(C1CCN(S(=O)(=O)c2ccc3c(c2)OCCO3)CC1)N1CCc2ccccc21 24.2%, CNS(=O)(=O)c1cc(O)c2c(S(=O)(=O)NC)cccc2c1 1.99%, Oc1ccc(Cl)cc1N=Nc1ccccc1 0.9%, COc1ccccc1C(=O)NCCC(=O)Nc1ccc(S(=O)(=O)N2CC(C)CC(C)C2)cc1 (configuration not stated) -5.91%, CC(C)OC(=O)CSc1nnc(Cc2ccccc2)n1C 1.42%, O=C(O)c1cc(-c2ccccn2)n[nH]1 -8.59%, Cc1cc([N+](=O)[O-])cc2ncccc12 22.2%, COc1ccc(OC)c(C2Nc3c(Cl)ccc(C(=O)O)c3C3C=CCC32)c1 (configuration not stated) -11.5%, CC1(C)CC(=O)C2=C(C1)Nc1cc(C(=O)c3ccccc3)ccc1NC2c1ccccn1 (configuration not stated) 1.75%, O=[N+]([O-])c1ccc(Cl)c2c1C1C=CCC1C(c1ccccn1)N2 (configuration not stated) -2.51%, O=C(O)c1ccc2c(c1)C1C=CCC1C(c1cc3c(cc1Br)OCO3)N2 (configuration not stated) -3.12%, Cc1ccc([N+](=O)[O-])cc1S(=O)(=O)Nc1ccccn1 11.9%, CN(C)C(=O)c1ccc2c(c1)C1C3CCC(C3)C1C(c1ccccc1)N2 (configuration not stated) -2.04%, Cc1c(CNCCc2ccccc2Cl)c(C(=O)O)c(C)n1-c1ccccc1 -7.23%, Cc1ccc(C(=O)NC(=S)Nc2cccc(-c3nc4ccccc4s3)c2)cc1 9.8%, CSCCC(NS(=O)(=O)c1ccccc1F)C(=O)NCC(C)(C)N1CCOCC1 (configuration not stated) 1.29%, O=C(OCc1nc2ccsc2c(=O)[nH]1)c1ccc(Cl)s1 11.9%, CCCCN(C(=O)C(C)(C)Oc1ccc(Cl)cc1)c1c(N)n(CCC)c(=O)[nH]c1=O -3.39%, CC(C)CN(CC(C)C)C(=O)Nc1cccc([N+](=O)[O-])c1 0.14%, CCC(C)NC(=O)CSc1nnc(-c2cc(OC)c(OC)c(OC)c2)c(-c2cc(OC)c(OC)c(OC)c2)n1 (configuration not stated) 2.7%, NC(=O)NC(=O)CN1C(=O)NC2(CCOc3ccccc32)C1=O (configuration not stated) 5.28%, N=C1C(c2ccccc2)=C(O)CN1c1cccc(O)c1 10.9%, O=C1CSc2ccc(C(=O)O)cc2N1 10.3%, Cc1ccc2c(c1)[C@H]1OCC[C@H]1[C@@H](c1ccncc1)N2 27.8%, COC(=O)c1ccc(C2Nc3ccc(/C(C)=N/NC(=O)C(OC)c4ccccc4)cc3C3C=CCC32)cc1 (configuration not stated) 11.3%, CC1Cc2cc(C(=O)O)ccc2O1 (configuration not stated) -3.49%, CCc1ccc2oc(=O)cc(CN3CCN(CCO)CC3)c2c1 4.78%, CC/C(=N\Nc1ccc([N+](=O)[O-])cc1[N+](=O)[O-])c1ccc(O)cc1 -6.92%, COc1cccc(-c2nnc3sc(-c4ccccn4)nn23)c1 -11.4%, COc1ccc(-c2nn3c(-c4ccccn4)nnc3s2)cc1OC 12.7%
